Experimental data as given in PubChem BioAssay (Tox21).
Results filed as inconclusive are left out. Activity calls are given as the source filed them. Unless noted, calls come from the whole dose curve; as a rule, active = well fitted curve in the direction sought with a large enough effect in the repeat runs; inconclusive = weak or mixed curves; inactive = no such curve, though single readings can be large; an effect the other way counts as inactive or inconclusive.

Tests used:
[1] = A CellTox Green Cytotoxicity Assay to monitor cytotoxicity in HEK293 cells - 32 hour (AID 1224881); note: nearly all actives have a fitted effect of over 40% in size; note: potency is the fitted concentration of half-maximal effect
Procedure, shortened: (§1)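 Fluorescence from a DNA-binding dye excluded by viable cells was measured repeatedly in the same HEK293 wells (600 cells/well) during continuous compound exposure at 37 C. Each assay gives one read point: 0, 8, 16, 24, 32 or 40 h.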

[2] = A CellTox Green Cytotoxicity Assay to monitor cytotoxicity in HepG2 cells - 0 hour (AID 1224882); note: nearly all actives have a fitted effect of over 35% in size; note: potency is the fitted concentration of half-maximal effect
Procedure, shortened: (§2)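 Real-time cytotoxicity: fluorescence of a cell-impermeant cyanine dye binding DNA of dead HepG2 cells, measured repeatedly (0–40 h) during compound exposure at 37 C. Cells seeded 600/well with reagent, dosed after 5 h.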

[3] = A CellTox Green Cytotoxicity Assay to monitor cytotoxicity in HepG2 cells - 32 hour (AID 1224883); note: nearly all actives have a fitted effect of over 50% in size; note: potency is the fitted concentration of half-maximal effect
Procedure, shortened: as §2

[4] = A CellTox Green Cytotoxicity Assay to monitor cytotoxicity in HEK293 cells - 8 hour (AID 1224884); note: nearly all actives have a fitted effect of over 35% in size; note: potency is the fitted concentration of half-maximal effect
Procedure, shortened: as §1

[5] = qHTS RealTime-Glo MT Cell Viability Assay in HepG2 cells - 16 hour (AID 1224885); note: nearly all actives have a fitted effect of over 50% in size
Procedure, shortened: (§3)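 Viability was tracked continuously by NanoLuc luminescence from prosubstrate reduced by living HepG2 cells, at successive time points over 40 h of compound exposure. Cells with reagent were preincubated 5 h at 37 °C before compound addition.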

[6] = qHTS RealTime-Glo MT Cell Viability Assay in HEK293 cells - 24 hour (AID 1224886); note: top concentration of the series differs between compounds; nearly all actives have a fitted effect of over 50% in size
Procedure, shortened: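 Viability tracked continuously by luminescence as live cells reduce a prosubstrate for NanoLuc; HEK293 cells preincubated 5 h, compound-treated at 37 C, and read at 0, 8, 16, 24, 32 and 40 h.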

[7] = qHTS RealTime-Glo MT Cell Viability Assay in HEK293 cells - 8 hour (AID 1224887); note: top concentration of the series differs between compounds; nearly all actives have a fitted effect of over 50% in size
Procedure, shortened: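 Luminescence, which tracks viable cell number through reduction of the prosubstrate to a NanoLuc substrate, was read over continuous 37 C culture. Cells (600/well) were premixed with reagent and rested 5 h before 23 nL of compound in DMSO was pinned.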

[8] = qHTS RealTime-Glo MT Cell Viability Assay in HepG2 cells - 0 hour (AID 1224889); note: nearly all actives have a fitted effect of over 50% in size
Procedure, shortened: as §3

[9] = A CellTox Green Cytotoxicity Assay to monitor cytotoxicity in HepG2 cells - 8 hour (AID 1224890); note: nearly all actives have a fitted effect of over 45% in size; note: potency is the fitted concentration of half-maximal effect
Procedure, shortened: as §2

[10] = qHTS assay to identify small molecule antagonists of the estrogen receptor alpha (ER-alpha) signaling pathway using the BG1 cell line in the presence of 0.1 nM 17-beta-estradiol - cell viability counter screen (AID 1259241); note: nearly all actives have a fitted effect of over 40% in size
Procedure, shortened: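 Cytotoxicity counter-screen: live-cell protease activity measured by fluorescence (30 min reagent step) in the same wells. Cells were VM7Luc4E2 with endogenous ER-alpha and ERE-driven luciferase, treated 22 hr at 37C alongside 0.1 nM 17beta-estradiol final.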

[11] = qHTS assay to identify small molecule antagonists of the androgen receptor (AR) signaling pathway using the MDA cell line in the presence of 0.5 nM R1881 - cell viability counter screen (AID 1259242); note: nearly all actives have a fitted effect of over 45% in size
Procedure, shortened: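 Live-cell protease activity was measured by CellTiter-Fluor fluorescence after 30 min. Before that, MDA-kb2 MMTV-luciferase cells had 16 hr at 37C without CO2, exposed to test compounds and 0.5 nM R1881 final.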

[12] = biological target: Estrogen receptor (Homo sapiens) (UniProt P03372); experiment: qHTS assay to identify small molecule antagonists of the estrogen receptor alpha (ER-alpha) signaling pathway using the BG1 cell line in the presence of 0.1 nM 17-beta-estradiol (AID 1259244); note: nearly all actives have a fitted effect of over 50% in size
Chain of Estrogen receptor (Homo sapiens) (P03372 whole entry, looked up): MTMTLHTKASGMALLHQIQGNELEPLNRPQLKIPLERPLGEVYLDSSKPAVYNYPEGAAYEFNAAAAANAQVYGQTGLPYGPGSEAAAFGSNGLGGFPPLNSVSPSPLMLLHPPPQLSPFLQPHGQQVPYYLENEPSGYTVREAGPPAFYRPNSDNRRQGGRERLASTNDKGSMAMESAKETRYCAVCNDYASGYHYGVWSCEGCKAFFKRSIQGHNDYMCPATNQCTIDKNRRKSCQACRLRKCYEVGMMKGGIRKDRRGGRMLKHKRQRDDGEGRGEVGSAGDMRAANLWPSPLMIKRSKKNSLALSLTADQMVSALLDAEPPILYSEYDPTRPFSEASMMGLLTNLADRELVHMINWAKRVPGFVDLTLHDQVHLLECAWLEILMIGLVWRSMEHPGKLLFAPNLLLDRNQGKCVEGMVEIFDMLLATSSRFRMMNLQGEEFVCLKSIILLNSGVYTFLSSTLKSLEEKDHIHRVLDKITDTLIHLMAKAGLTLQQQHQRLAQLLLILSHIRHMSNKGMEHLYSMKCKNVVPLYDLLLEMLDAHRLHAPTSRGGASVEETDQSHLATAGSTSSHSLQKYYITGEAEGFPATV
Procedure, shortened: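 Luciferase luminescence (ONE-Glo, 30 min at room temperature) was read after 22 hr at 37C exposure to compounds plus 17beta-estradiol at 0.1 nM final. Cells were VM7Luc4E2 with endogenous ER-alpha and an ERE-driven luciferase, pre-cultured 5 days in hormone-depleted medium.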

[13] = qHTS assay to identify small molecule HDAC inhibitors (AID 1259364); note: nearly all actives have a fitted effect of over 45% in size; note: potency is the fitted concentration of half-maximal effect; for activity change, negative = inhibition: top concentration of the series differs between compounds
Procedure, shortened: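 Luminescence read after 30 min room-temperature HDAC-Glo incubation measures cellular class I/II HDAC activity. Compounds were applied for 2 hr at 37 C to HCT-116 wild-type cells seeded the day before.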

[14] = qHTS assay to identify small molecule HDAC inhibitors - cell viability counter screen (AID 1259365)
Procedure, shortened: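 CellTiter-Glo luminescence (30 min, room temperature) reported viability after a 2 h compound exposure at 37 C. Cells: wild-type HCT-116, 1,500 per well, seeded the night before.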

[15] = qHTS assay to identify small molecule agonists of the sonic hedgehog signaling (Shh) pathway - cell viability counter screen (AID 1259366); note: nearly all actives have a fitted effect of over 50% in size
Procedure, shortened: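 Cytotoxicity counter screen: CellTiter-Fluor reagent added after 23 h compound exposure, then 1 h at 37C and fluorescence read. Cells were 3T3 Gli1-Luc, seeded 2,000 per well and dosed 4 h post-plating.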

[16] = qHTS assay to identify small molecule agonists of the sonic hedgehog signaling (Shh) pathway (AID 1259368; calls by dose curve;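 note: NIH/3T3-derived 3T3Gli1-Luc cells carrying a stable Gli1-driven firefly luciferase reporter; series mostly up to about 92 µM; nearly all actives have a fitted effect of over 15% in size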)
Procedure, shortened: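 Luminescence was read after 30 min at room temperature with luciferase reagent. Before that, 3T3Gli1-Luc cells (NIH/3T3 clone, stable Gli1-Luc reporter; 2,000/well) were exposed to compounds for 24 hr at 37C, 5% CO2, compounds being added 4 hr post-plating.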

[17] = qHTS assay to identify small molecule phospholipidosis (PLD) inducers (AID 1259344; active = well fitted curve in the direction sought with a large enough effect; an effect the other way counts as inactive or inconclusive)
Procedure, shortened: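 Phospholipid accumulation was scored by imaging: fixed, Hoechst-counterstained HepG2 cells stained with LipidTOX Red after 24 h compound exposure at 37 C. Read-outs were pit count and pit intensity per well or per cell, with amiodarone and DMSO controls.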

[18] = qHTS assay to identify small molecule antagonists of the sonic hedgehog signaling (Shh) pathway - cell viability counter screen (AID 1259367); note: nearly all actives have a fitted effect of over 55% in size
Procedure, shortened: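 Viability was read by CellTiter-Fluor fluorescence in the same wells, reagent added 23 hr into compound treatment and incubated 1 hr at 37C. The 3T3 Gli1-Luc reporter cells (2,000/well) received conditioned medium after compound and ran 24 hr.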

[19] = A CellTox Green Cytotoxicity Assay to monitor cytotoxicity in HEK293 cells - 16 hour (AID 1224888); note: nearly all actives have a fitted effect of over 35% in size; note: potency is the fitted concentration of half-maximal effect
Procedure, shortened: as §1

[20] = biological target: Androgen receptor (Homo sapiens) (UniProt P10275); experiment: qHTS assay to identify small molecule antagonists of the androgen receptor (AR) signaling pathway using the MDA cell line in the presence of 0.5 nM R1881 (AID 1259243); note: nearly all actives have a fitted effect of over 50% in size
Chain of Androgen receptor (Homo sapiens) (P10275 whole entry, looked up): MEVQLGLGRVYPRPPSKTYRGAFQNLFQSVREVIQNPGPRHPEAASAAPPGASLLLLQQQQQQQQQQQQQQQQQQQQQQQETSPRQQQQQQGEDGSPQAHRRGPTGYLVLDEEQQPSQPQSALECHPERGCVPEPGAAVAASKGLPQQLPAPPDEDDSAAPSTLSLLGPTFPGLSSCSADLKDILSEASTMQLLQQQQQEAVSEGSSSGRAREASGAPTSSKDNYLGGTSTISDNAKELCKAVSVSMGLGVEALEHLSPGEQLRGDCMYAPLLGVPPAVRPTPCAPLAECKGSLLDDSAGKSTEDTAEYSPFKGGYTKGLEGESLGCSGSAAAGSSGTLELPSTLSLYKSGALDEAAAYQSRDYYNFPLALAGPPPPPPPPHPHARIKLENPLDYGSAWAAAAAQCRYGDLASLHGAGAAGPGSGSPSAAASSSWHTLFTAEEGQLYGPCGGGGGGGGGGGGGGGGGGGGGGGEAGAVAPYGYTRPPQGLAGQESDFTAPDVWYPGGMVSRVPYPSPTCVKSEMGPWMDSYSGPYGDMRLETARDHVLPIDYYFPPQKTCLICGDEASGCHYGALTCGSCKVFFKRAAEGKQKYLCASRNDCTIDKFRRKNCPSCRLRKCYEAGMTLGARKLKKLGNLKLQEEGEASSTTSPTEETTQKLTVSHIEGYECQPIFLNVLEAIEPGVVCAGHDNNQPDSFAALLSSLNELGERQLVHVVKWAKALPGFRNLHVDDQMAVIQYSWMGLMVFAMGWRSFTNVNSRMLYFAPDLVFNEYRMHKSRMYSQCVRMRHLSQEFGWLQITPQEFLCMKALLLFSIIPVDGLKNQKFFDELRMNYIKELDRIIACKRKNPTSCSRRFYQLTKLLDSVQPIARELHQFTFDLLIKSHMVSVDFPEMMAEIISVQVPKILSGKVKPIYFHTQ
Procedure, shortened: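 Luminescent reporter readout (ONE-Glo, 30 min, room temperature) after 16 hr co-treatment of MDA-kb2 cells with test compounds and 0.5 nM R1881 final, at 37C without CO2. The MMTV-driven luciferase responds to both AR and GR.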
% is set by controls: 0 for no effect and ±100 for the full control effect.

CCC(=O)OC(C)c1ccccc1 (configuration not stated)
inactive: Potency [1] | Potency [2] | Potency [3] | Potency [4] | Potency [5] | Potency [6] | Potency [7] | Potency [8] | Potency [9] | outcome [10] | Potency [11] | outcome [12] | Potency [13] | outcome [14] | Potency [15] | outcome [16]

C[C@H](NC(CCc1ccccc1)C(=O)O)C(=O)N1CCC[C@H]1C(=O)O (some centres not stated)
inactive: Potency [1] | Potency [2] | Potency [3] | Potency [4] | Potency [5] | Potency [6] | Potency [7] | Potency [8] | Potency [9] | outcome [10] | Potency [11] | outcome [12] | Potency [17] | Potency [13] | outcome [14] | Potency [18] | outcome [16]

CCOC(=O)CC(C)=O
inactive: Potency [1] | Potency [2] | Potency [3] | Potency [4] | Potency [5] | Potency [7] | Potency [19] | Potency [9] | outcome [10] | Potency [11] | Potency [13] | outcome [14] | Potency [15] | Potency [18]

N[C@@H](C(=O)N[C@@H]1C(=O)N2C(C(=O)O)=C(Cl)CS[C@H]12)c1ccccc1
inactive: cytotoxicity increase [1] -0.855% [at 6.97 µM] | cytotoxicity [2] -11.9% [at 6.97 µM] | cytotoxicity increase [3] -17.5% [at 6.97 µM] | cytotoxicity increase [4] 0.155% [at 6.97 µM] | activity change, negative = cytotoxic [5] 1.78% [at 6.97 µM] | activity change, negative = cytotoxicity [7] 11.8% [at 6.97 µM] | activity change [19] 1.42% [at 6.97 µM, stronger effect = higher value] | activity change, negative = cytotoxicity [8] 1.57% [at 6.97 µM] | cytotoxicity increase [9] -13.7% [at 6.97 µM] | activity change, negative = cytotoxicity [10] 0.43% [at 8.39 µM] | viability change, negative = cytotoxic [11] 4.33% [at 8.39 µM] | activity change, negative = inhibition [12] 7.81% [at 8.39 µM] | Potency [17] | activity change, negative = inhibition [13] 5.64% [at 8.39 µM] | activity change, negative = cytotoxicity [14] -0.59% [at 8.39 µM] | viability change, negative = cytotoxic [15] 1.34% [at 8.39 µM] | viability change, negative = cytotoxic [18] 3.69% [at 8.39 µM] | activity change [16] -0.56% [at 8.39 µM]

C=CCCCCCCCCC=O
inactive: Potency [1] | Potency [2] | Potency [3] | Potency [4] | Potency [5] | Potency [6] | Potency [7] | Potency [8] | outcome [10] | Potency [11] | outcome [12] | Potency [13] | outcome [14] | Potency [15] | Potency [18] | outcome [16]

CCOC(=O)[C@H](CCc1ccccc1)N[C@@H](C)C(=O)N1[C@H](C(=O)O)C[C@@H]2CCC[C@@H]21
inactive: Potency [1] | Potency [2] | Potency [3] | Potency [4] | Potency [5] | Potency [7] | Potency [19] | Potency [8] | Potency [9] | outcome [10] | Potency [11] | outcome [12] | Potency [17] | Potency [13] | outcome [14] | Potency [15] | outcome [16]

CC(=O)Nc1ccc(S(N)(=O)=O)cc1
inactive: Potency [1] | Potency [2] | Potency [3] | Potency [4] | Potency [5] | Potency [7] | Potency [19] | Potency [8] | Potency [9] | outcome [10] | Potency [11] | Potency [20] | outcome [12] | Potency [13] | outcome [14] | Potency [15] | Potency [18] | outcome [16]

CCCCCCOC(=O)CCCCC(=O)OCCCCCC
inactive: Potency [1] | Potency [2] | Potency [3] | Potency [4] | Potency [5] | Potency [7] | Potency [19] | Potency [8] | Potency [9] | outcome [10] | Potency [11] | outcome [12] | Potency [13] | outcome [14] | Potency [18] | outcome [16]

CC(C)NCCCC1(C(N)=O)c2ccccc2-c2ccccc21
inactive: Potency [1] | Potency [2] | Potency [3] | Potency [4] | Potency [5] | Potency [6] | Potency [7] | Potency [8] | Potency [9] | outcome [10] | Potency [11] | outcome [12] | outcome [14] | Potency [15] | Potency [18] | outcome [16]

CC(C)CNCC(C)C
inactive: Potency [1] | Potency [2] | Potency [3] | Potency [4] | Potency [5] | Potency [6] | Potency [7] | Potency [8] | outcome [10] | Potency [11] | Potency [13] | outcome [14] | Potency [15] | Potency [18]

CN(C)CCCNCCCN(C)C
inactive: Potency [1] | Potency [2] | Potency [3] | Potency [4] | Potency [5] | Potency [7] | Potency [19] | Potency [8] | outcome [10] | Potency [11] | outcome [12] | Potency [13] | outcome [14] | outcome [16]

CS(=O)(=O)O
inactive: Potency [1] | Potency [2] | Potency [3] | Potency [4] | Potency [5] | Potency [7] | Potency [19] | Potency [8] | outcome [10] | Potency [11] | Potency [20] | outcome [12] | Potency [13] | outcome [14] | Potency [15] | Potency [18] | outcome [16]

Cc1c(O)cccc1O
inactive: Potency [1] | Potency [2] | Potency [3] | Potency [4] | Potency [5] | Potency [7] | Potency [19] | Potency [9] | outcome [10] | Potency [11] | outcome [12] | Potency [13] | outcome [14] | Potency [15] | outcome [16]

COC(C)(C)CCCC(C)CC=O (configuration not stated)
inactive: Potency [1] | Potency [2] | Potency [3] | Potency [4] | Potency [5] | Potency [6] | Potency [7] | outcome [10] | Potency [11] | Potency [13] | outcome [14] | Potency [18] | outcome [16]

CN(C)CCCSc1ccccc1NC(=O)/C=C/c1ccccc1
active: Potency [1] 19 µM | Potency [2] 19 µM | Potency [3] 19 µM | Potency [4] 16.9 µM | Potency [19] 16.9 µM | Potency [9] 19 µM | Potency [13] 8.41 µM
inactive: Potency [5] | Potency [7] | Potency [8] | outcome [10] | Potency [11] | outcome [12] | Potency [17] | outcome [14] | outcome [16]
